Data on 40 compounds can be found in PubChem BioAssay (Tox21).

Molecules are shown by their SMILES. Several values for one entry are separate records, joined by “and”; a condition that tells them apart may be missing. Equal entries are not always repeated. Inconclusive results are not listed. A call without a number means that no potency is given here. Some structures have more than one record in an assay (separate samples or runs), and their calls can disagree. Activity calls are given as the source filed them. Calls come from the whole dose curve; as a rule, active = well fitted cell-killing curve with a large enough effect in the repeat runs; inconclusive = weak or mixed curves, or effect the other way; inactive = flat fitted curve, though single readings scatter.
Potency is the fitted concentration of half-maximal effect.

This assay in a line: qHTS assay to identify small molecule antagonists of the androgen receptor (AR) signaling pathway using the MDA cell line in the presence of 0.5 nM R1881 - cell viability counter screen (AID 1259242). Note: nearly all actives have a fitted effect of over 45% in size. The conditions noted are these: MDA-kb2 viability, CellTiter-Fluor protease fluorescence, 16 h; series mostly up to 92.4 µM. An excerpt: U.S. Tox21 Program National Center for Advancing Translational Sciences [NCATS] NIH Chemical Genomics Center [NCGC] U.S. Environmental Protection Agency [EPA] National Institutes of Environmental Health Sciences [NIEHS] National Toxicology Program [NTP] U.S. Food and Drug Administration [FDA] Tox21 Assay Overview: Androgen receptor (AR) is an important member of the nuclear receptor family. Its signaling plays a critical role in AR-dependent prostate cancer and other androgen related diseases. Considerable attention has been given in the past decades to develop methods to study and screen for the environmental chemicals that have the potential to interfere with metabolic homeostasis, reproduction, developmental and behavioral functions. Therefore AR binding assay for screening androgen antagonists can be used to identify potential endocrine disruptors. MDA-kb2 cells (from ATCC, deposited by Wilson et al.) were used to screen for AR inhibitors against Tox21 compound libraries. These cells are human breast carcinoma cells that were stably transfected with a luciferase reporter gene under control of the MMTV promoter that contains response elements for both androgen receptor (AR) and glucocorticoid receptor (GR). The current screening for identification of AR inhibitors against Tox21 libraries used lower concentration of (0.5 nM) R1881 as a stimulator. The cytotoxicity of the Tox21 compound libraries against MDA-kb2 cell line was tested by measuring live-cell protease activity using CellTiter-Fluor assay in the same wells.
Tox21 Assay Protocol Summary: MDA-kb2 cells (cells cultured without CO2) were dispensed at 3,000 cells/well in 4 uL of culture medium into white wall/solid-bottom 1536-well plates (Corning Life Sciences, Corning, NY) using a Multidrop Combi (ThermoFisher Scientific, Waltham, MA) dispenser. After the assay plates were incubated at a 37C and 0% CO2 for 5 hr, 23 nL of compounds dissolved in DMSO, positive controls or DMSO only was transferred to the assay plate by a Pintool station (Kalypsys, San Diego, CA). The transfer of compounds was followed by the addition of 1 uL of 0.5 nM (final concentration) agonist (R1881)/culture medium using a Flying Reagent Dispenser (FRD, Aurora Discovery, San Diego, CA). The plates were incubated at 37C and 0% CO2 for 16 hr. For cytotoxicity assay, 1 uL of CellTiter-Fluor reagent (Promega Corporation, Madison, WI) was added to each well using the FRD and after 30 min incubation at 37C and 0% CO2, The fluorescence intensity was measured using ViewLux plate reader (PerkinElmer, Shelton, CT).
A general note: In qHTS, concentration-response curves come from the screen itself.
For `c1ccc(Nc2ccccc2)cc1`, the Potency entry is “inactive”.

Regarding `c1ccc2cc(Nc3ccc(Nc4ccc5ccccc5c4)cc3)ccc2c1`, the Potency entry is “inactive”. As for `O=CCc1ccccc1`, the Potency result is “inactive”. Then `CCCCC(CC)COCC1CO1` (stereo not given), with “inactive”. As for `C=C(C)C(=O)OCCOC(=O)C(=C)C`, the Potency entry is “inactive”. Turning to `C/C=C/C(=O)O`, the Potency entry is “inactive”. For `CCCCNS(=O)(=O)c1ccccc1`, the Potency result is “inactive”. Turning to `c1ccncc1`, the Potency entry was “inactive”. For `NC=O`, the Potency result is “inactive”. For the compound `CN(C)CCC=C1c2ccccc2CCc2ccccc21`, the Potency result was “inactive”. Turning to `C#C[C@]1(O)CC[C@H]2[C@@H]3CCc4cc(OC)ccc4[C@H]3CC[C@@]21C`, the Potency entry is “inactive”. As for `Nc1ncnc2nc[nH]c12`, the Potency result was “inactive”. On to `Cc1ncc[nH]1`, for which the Potency result is “inactive”.

On to `O=C1OC2(c3cc(Br)c(O)c(Br)c3Oc3c2cc(Br)c(O)c3Br)c2c(Cl)c(Cl)c(Cl)c(Cl)c21`, for which the Potency was 6.12 µM (active) and 18.6 µM (active). For the compound `Nc1ccc(Cl)cc1Cl`, the Potency result is “inactive”.

Take `O=C(O)c1ccccc1Nc1cccc(C(F)(F)F)c1`: the Potency entry is “inactive”.

Turning to `C=C(C)C1CC=C(C)CC1` (stereo not given), the Potency entry was “inactive”. Take `CCCc1c(OCCCCc2nn[nH]n2)ccc(C(C)=O)c1O`: the Potency result was “inactive”. In the case of `OC1CCCCCCCCCCC1`, the Potency entry was “inactive”. For the compound `CC(C)OC(=O)C(C)(C)Oc1ccc(C(=O)c2ccc(Cl)cc2)cc1`, the Potency result is “inactive”. On to `C[Si](C)(C)O[Si](C)(C)C`, for which the Potency result is “inactive”.

In the case of `c1cc(-c2ccncc2)ccn1`, the Potency entry was “inactive”. Then `CC(=O)C1(C)CC2=C(CCCC2(C)C)CC1C` (stereo not given), with “inactive”; and `Cn1cnc([N+](=O)[O-])c1Sc1ncnc2nc[nH]c12`, with “inactive”. In the case of `Cc1ccc(C(=O)c2cc(O)c(O)c([N+](=O)[O-])c2)cc1`, the Potency was 54.5 µM (active).

For the compound `O=C(/C=C/c1ccccc1)OCc1ccccc1`, the Potency result was “inactive”.

On to `CCCCC(CC)COP(=O)(OCC(CC)CCCC)OCC(CC)CCCC` (stereo not given), for which the Potency result is “inactive”. Regarding `c1ccc2c(c1)c1cccc3ccc4cccc2c4c31`, the Potency result is “inactive”. For `c1cc(N(CC2CO2)CC2CO2)ccc1OCC1CO1` (stereo not given), the Potency result was “inactive”. Consider `CC(=O)O[C@]1(C(C)=O)CC[C@H]2[C@@H]3C=C(Cl)C4=CC(=O)[C@@H]5C[C@@H]5[C@]4(C)[C@H]3CC[C@@]21C`, for which the Potency result is “inactive”.

`Oc1ccc(O)cc1`: the Potency result was “inactive”. Under `Nc1ccc(Nc2ccccc2)cc1` stands “inactive”; under `CCOC(=O)C(C#N)=C(c1ccccc1)c1ccccc1`, “inactive”. With `CCCC(=O)O`, the Potency result is “inactive”. Take `CC1=CC2C3CC(C=C3C)C2C1` (stereo not given): the Potency result is “inactive”.

Consider `CNCCCC12CCC(c3ccccc31)c1ccccc12`, for which the Potency is 54.5 µM (active) and inactive. Then `O=Cc1ccccc1O`, with “inactive”. As for `COc1ccccc1/C=C/C=O`, the Potency result is “inactive”. Under `C#C[C@]1(O)CC[C@H]2[C@@H]3CCC4=Cc5oncc5C[C@]4(C)[C@H]3CC[C@@]21C` stands “inactive”. `CCC(C)CO` (stereo not given): the Potency entry was “inactive”.
